The first assay addresses FNTB. Kind of assay: pooled miR-30 sensor sort-seq; sequence = guide strand. The conditions noted are these: shRNA.
TACAAGGTGGTTGAACTTGTAA registered a sensor-assay potency score (higher = more potent) of -0.905. On the same count and under the same terms, next, TTGACTGCTGCATATGTGGGTG: -0.313. The same measure, in the same setting: next, TATTGAAACGTATAAACCTTGT: -0.892. Same read-out and setting: next, TTGAACTTGTAAGAACTGAAGA: -0.977; TTGTCGAAGGCCTCTTTTCAGA: -1.02; TTTGCCTGTTCTATGGACGTGA: 0.213. With TAGAAAGTATGTAGTGGCCTGG, the sensor-assay potency score (higher = more potent) is -0.497. Same read-out and setting: next, TCATCTAGCAGTTCCAAGCTGT: 0.0729; TTCTGTAGAAAGTATGTAGTGG: 0.598. On the same count and under the same terms, the same measure for TAAACCTTGTCTGACTGGGGAG: -0.535. Same read-out and setting: the same measure for AAGAACTGAAGACCTCTTGGAT: -0.153; for TCATGCAACATGGCTCCGCTGC: -1.29; for TCCTCCTTCAAATCGCATCTGC: -0.214.

For TTAAGCTCCTCAAAACCTGGGA, the sensor-assay potency score (higher = more potent) is -0.317. TACTTTTGCCTGTTCTATGGAC displayed a sensor-assay potency score (higher = more potent) of -0.547.

For TCTGTAGCCACTATCTGGGGGA, the sensor-assay potency score (higher = more potent) was 0.162.

Another assay concerns the target FOXK1. The assay is described as above. The conditions noted are these: shRNA.
In turn, TTCAAAGAGAGGTTGTGCCGGA displayed a sensor-assay potency score (higher = more potent) of 0.647. TGATAGAGCGACGTGAACTGGA: the sensor-assay potency score (higher = more potent) amounted to 0.268. Sequence TTTGACTCATCCTTGGGGCTGT had a sensor-assay potency score (higher = more potent) of 0.206. On the same count and under the same terms, next, TTGCCGGCTAAACTGTTCGTGG: -1.1; TTTGATAAAGTAACGGTTCAAA: -0.935. On the same count and under the same terms, next, TTCTTTGTGATAGAGCGACGTG: -0.986; TTGGGTCGCAAGGAGCTGCAAA: -0.645. Same read-out and setting: the same measure for TTTGGGAATACCGGTACTCTGG: -1.08. In turn, TGGATCTTGATGGCCGTGCTGG showed a sensor-assay potency score (higher = more potent) of -0.887. For the sequence TTGCTGCAAACTCTGCTGCCAG, the sensor-assay potency score (higher = more potent) is -1.02. The same measure, in the same setting: the same measure for TAAACTGTTCGTGGGAACCGCA: -0.882. Take ATGAGGAACTCGAACTCGCGGC: the sensor-assay potency score (higher = more potent) was -0.982.

The next assay concerns the target FOXN4. The description is as above. To be noted: shRNA.
On to TTGAGATGAATGCACAGCCACG, for which the sensor-assay potency score (higher = more potent) is -1.27.

The sequence ATTCCTGACATTATGGATGAGG yielded a sensor-assay potency score (higher = more potent) of -0.583. Sequence TAGATCTCGCTCACAGGCAGGC came in with a sensor-assay potency score (higher = more potent) of -0.142.

Sequence ATGTTGATGAAGTCTACAGGAG came in with a sensor-assay potency score (higher = more potent) of -1.25. As to TCAGCTTGTCCAACTCCTCAGG, the sensor-assay potency score (higher = more potent) is -0.891. The sequence TCCTCCATCTTGTCGATGCGGG displayed a sensor-assay potency score (higher = more potent) of -1.47. Same read-out and setting: the same measure for TTGCCATCTGCTGCAGCCGAGG: -1.85.

For TCAGTGTTCATGTCGGTGCTGA, the sensor-assay potency score (higher = more potent) is -0.14.

With TGAGTTTCGAATAATTCCTGAC, the sensor-assay potency score (higher = more potent) was -0.212. Same read-out and setting: next, TTCAGAGACAGGTTGTGCCGCA: 0.475; TGAAGCTGTAGATCTCGCTCAC: 0.304.

Source of the values: the OligoGym collection.
Also: reference of the scale not given here.
